Reference: PubChem BioAssay (NCATS)
Values joined by “and” are separate entries in the source; they are usually repeats but may differ in a detail not shown here. Equal entries are not always repeated. Inconclusive results are not listed. Active and inactive are the calls of the source. Calls follow the shape of the dose curve; as a rule, active = well fitted curve in the direction sought with a large enough effect; inconclusive = small, poorly fitted or top-dose-only effect, or another doubt; inactive = no such curve, though single readings can be large; an effect the other way counts as inactive or inconclusive.

What was measured:
[1] = Cell Viability - N2a (AID 540); settings: N2a mouse neuroblastoma cell viability; activity change, negative = cytotoxicity: at 92.2 µM (top of the series);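 also: cells exposed to compound for 40 h at 37 °C; plate controls were DMSO alone for no effect and tamoxifen control for full effect; nearly all actives have a fitted effect of over 45% in size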
Procedure, shortened: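 In this qHTS cytotoxicity screen, ATP-dependent luciferase luminescence reports viable N2a cells after a 40 hr compound exposure in complete culture medium. Potencies are AC50 values from standard Hill equation fits.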

[2] = Cell Viability - HUV-EC-C (AID 542); also: % is scaled to controls: 0 for no effect and ±100 for the full control effect; nearly all actives have a fitted effect of over 35% in size
Procedure, shortened: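 Concentration-dependent ATP loss in HUV-EC-C cells is the measure. Exposure lasts 40 hr at 37 °C; luminescence follows CellTiter-Glo addition, and Hill fits give AC50.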

[3] = Cell Viability - Renal Proximal Tubule (AID 545); settings: renal proximal tubule cells viability, primary cells of rat origin; at 91.7 µM (top of the series); also: nearly all actives have a fitted effect of over 40% in size
Procedure, shortened: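 In this qHTS format, normal rat kidney-derived proximal tubule cells in complete culture medium receive compound titrations, then sit 40 hours at 37 °C before luciferase-based ATP quantitation; potency is reported as AC50 from concentration-response curves.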

[4] = Cellular Toxicity (caspase-3) Jurkat (AID 655); settings: Jurkat caspase-3 activation, luminescence, DMSO = 0%, tamoxifen = 100%; at 92.2 µM (top of the series);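 also: cells exposed to compound for 16 h at 37 °C before reading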
Procedure, shortened: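 qHTS in human Jurkat T-cell leukemia line: 16 hr compound treatment at 37 °C, caspase-3/7 activity measured by Caspase-Glo luminescence. AC50 derived from Hill equation.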

[5] = Cellular Toxicity (caspase-3) SHSY5Y (AID 657);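 also: cells exposed to compound for 16 hours at 37 °C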
Procedure, shortened: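 Readout: caspase-cleaved peptide-aminoluciferin substrate driving luciferase light in SH-SY5Y neuroblastoma cells after 16 h treatment. Response normalized to DMSO and 10 uM staurosporine controls.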

[6] = Cellular Toxicity (caspase-3) SK-N-SH (AID 661);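 also: cells exposed to compound for 16 hours; 0% = DMSO basal and 100% = 10 µM staurosporine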
Procedure, shortened: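 Apoptosis readout in SK-N-SH neuroblastoma: Caspase-Glo 3/7 luminescence following 16 hr treatment in complete culture medium. Normalization used DMSO and 10 uM staurosporine controls.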

[7] = Cellular Toxicity (caspase-3) H-4-II-E (AID 663); settings: Potency: caspase-3 activation;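 also: cells exposed to compound for 16 hr before readout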
Procedure, shortened: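 Caspase 3/7 activation measured by luminescent aminoluciferin substrate cleavage after 16 hr compound treatment of H-4-II-E cells in complete medium. Increase normalized between DMSO (basal) and 100 uM tamoxifen (100%); Hill-equation AC50 from concentration-response.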

[8] = Cellular Toxicity (caspase-3) N2a (AID 665);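 also: compound exposure lasted 16 h at 37 °C before readout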
Procedure, shortened: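 Concentration-response qHTS: compound-induced caspase-3/7 luminescence in N2a cells (16 h, 37 °C), relative to DMSO and 10 uM staurosporine controls; AC50 obtained using the standard Hill equation.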

[9] = Cell Viability - LYMP2-001 (AID 921);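 also: 0% = DMSO only and full inhibition = tetraoctylammonium bromide control wells; nearly all actives have a fitted effect of over 70% in size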
Procedure, shortened: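 A lymphoblastoid cell line of human origin was treated with library compounds across a concentration series for 24 hours, and viable cell number was estimated from ATP-driven luciferase light output. Hill modeling gave AC50.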

[10] = Cell Viability - LYMP1-002 - Assay at 16 hr (AID 948);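 also: 0% = DMSO alone and full effect = 92 µM tetraoctylammonium bromide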
Procedure, shortened: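 In this qHTS, lymphoblastoid LYMP1-002 cells (human) receive compounds for 16 hr at 37 C. Viability is taken from CellTiter-Glo ATP luminescence, and AC50 derives from standard Hill fits.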

[11] = Cell Viability - LYMP1-003 - Assay at 24 hr (AID 963);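 also: plate controls were DMSO only for no effect and tetraoctylammonium bromide positive control for full effect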
Procedure, shortened: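 The lymphoblastoid line was treated with titrated compounds for 24 hours, and viable cell number estimated from luciferase-based ATP luminescence.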

[12] = Cell Viability - LYMP2-003 (AID 965);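 also: cells exposed to compounds for 24 h before reading; 0% = DMSO only and full effect = 92 µM tetraoctylammonium bromide; nearly all actives have a fitted effect of over 50% in size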
Procedure, shortened: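 qHTS, human lymphoblastoid line, 2500 cells/well, complete medium. 24 h drug, 37 C. ATP-based luminescent readout; Hill-fit AC50.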

[13] = Cell Viability - LYMP2-009 (AID 968);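 also: 0% = DMSO alone and the full-kill end = tetraoctylammonium bromide at 92 µM; nearly all actives have a fitted effect of over 55% in size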
[14] = Cell Viability - LYMP2-019 (AID 973);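 also: 0% = DMSO alone and full effect = 92 µM tetraoctylammonium bromide; nearly all actives have a fitted effect of over 55% in size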
Procedure, shortened: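 AC50 values come from Hill-equation modelling of qHTS concentration-response curves, where viability is measured as luciferase-based ATP luminescence in the lymphoblastoid line after 24 hr compound exposure in complete culture medium.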

[15] = Cell Viability - LYMP2-023 (AID 975);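 also: cellular ATP measured by luciferase luminescence as viability proxy; plate controls were DMSO only for no effect and 92 µM tetraoctylammonium bromide control for full effect; nearly all actives have a fitted effect of over 55% in size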
Procedure, shortened: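 In this qHTS, ATP-based luciferase luminescence (CellTiter-Glo) is quantified in human lymphoblastoid cells after 24 hr compound treatment at 37 C; tetraoctylammonium bromide serves as positive control. Concentration-response curves are Hill-fitted to give AC50.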

[16] = Cell Viability - LYMP2-025 (AID 976);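 also: plate controls were DMSO only for no effect and tetraoctylammonium bromide control for full effect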
Procedure, shortened: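 Luminescent ATP readout after 24 hr treatment of a human lymphoblastoid line (LYMP2-025, 2500 cells/well, 37 C). Reagent developed 30 min at room temperature; AC50 fitted with the Hill equation.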

[17] = Cell Viability - LYMP2-008 (AID 980); also: % is scaled to controls: 0 for no effect and ±100 for the full control effect; nearly all actives have a fitted effect of over 60% in size
Procedure, shortened: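 Measured: ATP-dependent luminescence, proportional to viable cell number, in human lymphoblastoid cells treated 24 hr with compound in complete culture medium. Values are AC50s from Hill-equation modelling of qHTS titrations.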

[18] = Cell Viability - LYMP2-014 (AID 983);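 also: plate controls were DMSO only for no effect and 92 µM tetraoctylammonium bromide for full effect; nearly all actives have a fitted effect of over 50% in size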
Procedure, shortened: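 Quantitative HTS in lymphoblastoid cells: 24 hr compound exposure, then CellTiter-Glo ATP luminescence. Positive control was tetraoctylammonium bromide, 6.4pM to 92 uM.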

[19] = Cell Viability - LYMP2-026 (AID 989); also: % is scaled to controls: 0 for no effect and ±100 for the full control effect; nearly all actives have a fitted effect of over 50% in size
Procedure, shortened: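 Acute toxicity screen in complete culture medium, with 24 hr compound exposure at 37 C. Viability read as cellular ATP via luciferase reaction, with tetraoctylammonium bromide (6.4pM to 92 uM) as positive control.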

[20] = Cell Viability - LYMP2-005 (AID 967);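 also: plate controls were DMSO only for no effect and 92 µM tetraoctylammonium bromide control for full effect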
Procedure, shortened: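 Luciferase-based ATP quantitation served as the viability measure in human lymphoblastoid LYMP2-005 cells exposed to test compounds for 24 h at 37 C in complete culture medium. Potency (AC50) was obtained by fitting concentration-response curves with the Hill equation.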

CCCCCCCCO
inactive: activity change, negative = cytotoxicity [1] -10.6% | outcome [2] | activity change, negative = cytotoxicity [3] -1.75% | caspase-3 activation [4] -0.397% | outcome [5] | outcome [6] | Potency [7] | outcome [8] | Potency [9] | Potency [10] | Potency [11] | Potency [12] | Potency [13] | Potency [14] | Potency [15] | Potency [16] | Potency [17] | Potency [18] | Potency [19]

ClCCCl
inactive: activity change, negative = cytotoxicity [1] 3.03% | outcome [2] | activity change, negative = cytotoxicity [3] -0.883% | caspase-3 activation [4] 2.03% | outcome [5] | outcome [6] | Potency [7] | outcome [8] | Potency [9] | Potency [10] | Potency [11] | Potency [12] | Potency [20] | Potency [13] | Potency [14] | Potency [15] | Potency [16] | Potency [17] | Potency [18] | Potency [19]

COC(=O)CCCCC(=O)OC
inactive: activity change, negative = cytotoxicity [1] 4.03% | outcome [2] | activity change, negative = cytotoxicity [3] 5.83% | caspase-3 activation [4] 2.55% | outcome [5] | outcome [6] | Potency [7] | outcome [8] | Potency [9] | Potency [10] | Potency [11] | Potency [12] | Potency [20] | Potency [13] | Potency [14] | Potency [15] | Potency [16] | Potency [17] | Potency [18] | Potency [19]

c1ccccc1
inactive: activity change, negative = cytotoxicity [1] -0.296% and -3.09% | outcome [2] | activity change, negative = cytotoxicity [3] 3.93% and -11% | caspase-3 activation [4] 0.593% and 0.461% | outcome [5] | outcome [6] | Potency [7] | outcome [8] | Potency [9] | Potency [10] | Potency [11] | Potency [12] | Potency [20] | Potency [13] | Potency [14] | Potency [15] | Potency [16] | Potency [17] | Potency [18] | Potency [19]

Clc1cc(Cl)c(Cl)cc1Cl
inactive: activity change, negative = cytotoxicity [1] 2.22% | outcome [2] | activity change, negative = cytotoxicity [3] -8.1% | caspase-3 activation [4] 2.8% | outcome [5] | outcome [6] | Potency [7] | outcome [8] | Potency [9] | Potency [10] | Potency [11] | Potency [12] | Potency [20] | Potency [13] | Potency [14] | Potency [15] | Potency [16] | Potency [17] | Potency [18] | Potency [19]

C1OCOCO1
inactive: activity change, negative = cytotoxicity [1] -19.8% | outcome [2] | activity change, negative = cytotoxicity [3] -10.6% | caspase-3 activation [4] 2.97% | outcome [5] | outcome [6] | Potency [7] | outcome [8] | Potency [9] | Potency [10] | Potency [11] | Potency [12] | Potency [20] | Potency [13] | Potency [14] | Potency [15] | Potency [16] | Potency [17] | Potency [18] | Potency [19]

CCC(C)c1ccccc1O (centres undefined)
inactive: activity change, negative = cytotoxicity [1] 0.301% and 2.4% | outcome [2] | activity change, negative = cytotoxicity [3] 2.94% and 2.27% | caspase-3 activation [4] 0.687% and -0.479% | outcome [5] | outcome [6] | Potency [7] | outcome [8] | Potency [9] | Potency [10] | Potency [11] | Potency [12] | Potency [20] | Potency [13] | Potency [14] | Potency [15] | Potency [16] | Potency [17] | Potency [18] | Potency [19]

CCCCC(CC)CN (centres undefined)
inactive: activity change, negative = cytotoxicity [1] -20.4% and 2.62% | outcome [2] | activity change, negative = cytotoxicity [3] -8.31% and 1.31% | caspase-3 activation [4] -1.36% and 1.48% | outcome [5] | outcome [6] | Potency [7] | outcome [8] | Potency [9] | Potency [10] | Potency [11] | Potency [12] | Potency [20] | Potency [13] | Potency [14] | Potency [15] | Potency [16] | Potency [17] | Potency [18] | Potency [19]

COC(=O)c1ccc(C)cc1
inactive: activity change, negative = cytotoxicity [1] -14.4% | outcome [2] | activity change, negative = cytotoxicity [3] -5.83% | caspase-3 activation [4] 0.483% | outcome [5] | outcome [6] | Potency [7] | outcome [8] | Potency [9] | Potency [10] | Potency [11] | Potency [12] | Potency [20] | Potency [13] | Potency [14] | Potency [15] | Potency [16] | Potency [17] | Potency [18] | Potency [19]

C=CCOC(=O)c1ccccc1C(=O)OCC=C
inactive: activity change, negative = cytotoxicity [1] -8.09% | outcome [2] | activity change, negative = cytotoxicity [3] -7.06% | caspase-3 activation [4] -1.58% | outcome [5] | outcome [6] | Potency [7] | outcome [8] | Potency [9] | Potency [10] | Potency [11] | Potency [12] | Potency [20] | Potency [13] | Potency [14] | Potency [15] | Potency [16] | Potency [17] | Potency [18] | Potency [19]
